This note sets out measurements from PubChem BioAssay (Tox21).

Records with an inconclusive call do not appear. Where a call stands in place of a potency, no number is given. The source made the active and inactive calls. The call rests on the fitted dose curve; in most records, active means well fitted cell-killing curve with a large enough effect in the repeat runs; inconclusive means weak or mixed curves, or effect the other way; inactive means flat fitted curve, though single readings scatter. Positions of bridges follow the written chain, without caps; N, C: chain ends. Non-standard residues stand in square brackets, D forms with d. Residues, ends and D or L forms follow the SMILES beside them. hArg = N=C(N)NCCCC[C@H](N)C(=O)O; Mpa = O=C(O)CCS

A short description of this assay: qHTS assay to identify small molecule antagonists of the androgen receptor (AR) signaling pathway using the MDA cell line - cell viability counter screen (AID 743041; further: nearly all actives have a fitted effect of over 45% in size). Conditions: MDA-kb2 viability, CellTiter-Fluor, 16 h, cells co-treated with R1881 androgen agonist; series mostly up to 70.3 µM. The source says: National Center for Advancing Translational Sciences [NCATS]
NIH Chemical Genomics Center [NCGC]
U.S. Environmental Protection Agency [EPA]
National Institutes of Environmental Health Sciences [NIEHS]
National Toxicology Program [NTP]
U.S. Food and Drug Administration [FDA]
Androgen receptor (AR), a nuclear hormone receptor, plays a critical role in AR-dependent prostate cancer and other androgen related diseases. Endocrine disrupting chemicals (EDCs) and their interactions with steroid hormone receptors like AR may cause disruption of normal endocrine function as well as interfere with metabolic homeostasis, reproduction, developmental and behavioral functions. To identify the compounds that inhibit AR signaling, MDA-kb2 AR-luc cell line (from ATCC, deposited by Wilson et al.) was used to screen the Tox21 10K compound library. MDA-kb2 AR-luc cell line is human breast carcinoma cell line that was stably transfected with a luciferase reporter gene under control of the MMTV promoter containing response elements for both androgen receptor (AR) and glucocorticoid receptor (GR). The cytotoxicity of the Tox21 compound library against the MDA-kb2 AR-luc cell line was tested in parallel by measuring the cell viability using CellTiter-Fluor assay (Promega, Madison, WI) in the same wells.
Tox21 Assay Protocol Summary:
MDA-kb2 AR-luc cells were dispensed at 3,000 cells/4 uL/well of culture medium into white wall/solid-bottom 1536-well plates using a Multidrop Combi (ThermoFisher Scientific, Waltham, MA) dispenser. After the assay plates were incubated at a 37C and 0% CO2 for 5 hr, 23 nL of compounds dissolved in DMSO, positive controls or DMSO only was transferred to the assay plate by a Pintool station (Kalypsys, San Diego, CA), followed by addition of 1 uL of agonist (R1881) in culture medium using a Bioraptr Flying Reagent Dispenser (FRD) workstation (Beckman Coulter, Indianapolis, IN, USA). The plates were incubated at a 37C and 0% CO2 for 16 h. After 15.5 h incubation, 1uL of CellTiter-Fluor reagent (Promega) was added using a Bioraptr FRD to each plate for measuring cytotoxicity. The fluorescence intensity was quantified on a ViewLux plate reader (PerkinElmer, Shelton, CT) following 30 min incubation at 37C and 0% CO2.
Regarding `CC1(C)[C@H]2CC[C@](C)(C2)[C@H]1O`, the Potency entry was “inactive”.

In the case of `CCCCCCCCCCCCCCCCCCOCCO`, the Potency result was “inactive”.

Regarding `CC1CC(=O)CC(C)(C)C1` (stereo not given), the Potency entry was “inactive”.

Turning to `CCC(C)OC(C)CC` (stereo not given), the Potency result is “inactive”.

As to `CC(C)Nc1ccccc1`, the Potency result is “inactive”.

In the case of `CC(CO)(CO)CO`, the Potency entry is “inactive”.

Regarding `ONc1ccccc1`, the Potency result is “inactive”.

As for `CO[Si](CCCn1c(=O)n(CCC[Si](OC)(OC)OC)c(=O)n(CCC[Si](OC)(OC)OC)c1=O)(OC)OC`, the Potency entry was “inactive”.

For `CC(C)=CCC[C@@](C)(O)[C@H]1CC=C(C)CC1`, the Potency result is “inactive”.

On to `COC(=O)/C=C\C(=O)O`, for which the Potency entry is “inactive”.

With `CC12CCC(C1)C(C)(C)C2O` (stereo not given), the Potency entry was “inactive”.

Consider `CC(C)NCC(O)c1ccc2ccccc2c1` (stereo not given), for which the Potency entry is “inactive”.

Take `CCO[Si](CC)(OCC)OCC`: the Potency entry is “inactive”.

As to `C=CC/C=C/C`, the Potency entry is “inactive”.

Consider `CC(=O)O[C@@H]1CC2CCC1(C)C2(C)C` (stereo not given in full), for which the Potency entry was “inactive”.

On to `CO/N=C(/C(=O)N[C@@H]1C(=O)N2C(C(=O)[O-])=C(C[n+]3ccn4ncccc43)CS[C@H]12)c1nsc(N)n1`, for which the Potency result is “inactive”.

In the case of `CCCCOC(=O)[C@H](C)O`, the Potency result was “inactive”.

As for `CCNC(=O)NCc1cccc(Cl)c1`, the Potency result is “inactive”.

In the case of `CCCCCCC1(C)CCC(=O)O1` (stereo not given), the Potency result is “inactive”.

As for `O/N=C/C=N/O`, the Potency entry was “inactive”.

On to `Cc1ccc(N)cc1S(=O)(=O)O`, for which the Potency result was “inactive”.

In the case of `OC[C@@H](O)C(O)[C@@H](O)CO` (stereo not given in full), the Potency entry is “inactive”.

On to `COS(=O)(=O)O`, for which the Potency result was “inactive”.

`CC(=O)OC1CCCCC1C(C)(C)C` (stereo not given): the Potency entry is “inactive”.

Consider `COC(=O)c1cccc(Cl)c1`, for which the Potency entry is “inactive”.

As for `O=C(NCN1CCOCC1)c1cnccn1`, the Potency entry is “inactive”.

As for `CCCCSCCCC`, the Potency entry was “inactive”.

As to `OCC(O)CN1CCN(c2ccccc2)CC1` (stereo not given), the Potency entry is “inactive”.

For the molecule `C=C(C)[C@@H]1CC=C(C)CC1`, the Potency entry is “inactive”.

As for `Cc1ccc(C)c([N+](=O)[O-])c1`, the Potency entry is “inactive”.

As to `COP(=O)(O)OP(=O)(O)OC`, the Potency entry is “inactive”.

With `Cc1cccc(Cl)c1`, the Potency entry is “inactive”.

`C=CCCCC`: the Potency result is “inactive”.

In the case of `c1ccc2cnccc2c1`, the Potency result was “inactive”.

With `CC(=O)CC(=O)Nc1ccc(C)cc1C`, the Potency result was “inactive”.

With `CCCCCCCCCCCCCCCCCC#N`, the Potency entry was “inactive”.

Take `CCCSSCCC`: the Potency result was “inactive”.

For `Cn1nnc2c(C(N)=O)ncn2c1=O`, the Potency entry is “inactive”.

As for `NC(=O)[C@@H]1CSSCCC(=O)N[C@@H](CCCCN=C(N)N)C(=O)NCC(=O)N[C@@H](CC(=O)O)C(=O)N[C@@H](Cc2c[nH]c3ccccc23)C(=O)N2CCC[C@H]2C(=O)N1` ([Mpa][hArg]GDWPC-NH2; disulfide 1-7), the Potency result was “inactive”.

Turning to `O=C(Cl)c1ccccc1[N+](=O)[O-]`, the Potency entry was “inactive”.
